tim10-1 inh – growth inhibitors of tim10-1 mutant yeast | S. cerevisiae tim10-1 ts strain growth, BacTiter-Glo, 24 h | inhibition, % at 20 µM | actives 2.2% (n = 330,000) | AID 463190;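 active = inhibition of at least 40%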;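 also: mutant grown at 25 °C; 0% = DMSO wells with yeast and 100% = wells holding no yeast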
NALP1 inh – inhibitors of NALP1 inflammasome in yeast | S. cerevisiae NALP1/ASC/caspase-1 growth, X-gal OD620, 72 h | inhibition, % at 10 µM | actives 0.61% (n = 280,000) | AID 2071; in the data active = inhibition mostly above about 24%, no sharp cut-off; inactive = mostly below about 32%
tim23-1 inh – tim23-1 yeast growth inhibition; S. cerevisiae tim23-1 growth, BacTiter-Glo luminescence, 24 h; inhibition, % at 20 µM; actives 1.3% (n = 330,000);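 active = growth inhibition of the mutant yeast at or above 50%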;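 also: temperature-sensitive mutant grown at 25 °C; plate controls were DMSO-treated mutant yeast for no effect and medium wells lacking yeast for full effect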
SKKanGAS inh – blocks kanamycin growth of S. pyogenes SKKanGAS strain; BacTiter-Glo, 6 h; inhibition, % at 7.5 µM; actives 1.3% (n = 300,000); AID 1662;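 active = mean replicate score, as percent of positive control median, at least 50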;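 also: strain carries kanamycin resistance gene driven by streptokinase promoter and grows in 40 µg/ml kanamycin; loss of luminescence reflects streptokinase promoter inhibition or plain growth inhibition; 0% = median of DMSO wells and 100% = positive control at its reference dose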
PfHsp90 set2 – growth inhibition of yeast expressing Plasmodium Hsp90 | S. cerevisiae expressing PfHsp90, BacTiter-Glo ATP, 48 h; yeast lacking PDR1 and PDR3 efflux regulators | inhibition, % at 9.4 µM | actives 0.32% (n = 310,000) | AID 504621;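 active = every replicate shows inhibition above about 80%, whatever the replicate mean, limit read from the data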;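 also: 0% = DMSO neutral controls and 100% = 20 µM radicicol positive controls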
TIM10 inh – TIM10 yeast growth inhibition. inhibition, % at 10 µM. S. cerevisiae TIM10 strain growth, BacTiter-Glo luminescence, 24 h. actives 1.4% (n = 330,000);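 active = inhibition of 40% or more at the single tested concentration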;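 also: wild-type TIM10 isogenic control strain grown at permissive 25 °C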
tim10-1 confirm – tim10-1 yeast growth inhibition, confirmed. shares compounds with tim10-1 inh. S. cerevisiae tim10-1 ts strain growth, BacTiter-Glo, 24 h. inhibition, % at 20 µM. actives 56% (n = 7,400). AID 463213;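 active = inhibition of yeast growth at or above a set limit in either of two repeat tests at 20 µM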;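 also: tim10-1 mutant grown at permissive 25 °C to find synthetic lethal compounds; 0% = DMSO yeast wells and 100% = medium wells without yeast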
tim10 confirm – TIM10 yeast growth inhibition, confirmed; S. cerevisiae tim10 strain growth, BacTiter-Glo luminescence, 24 h; inhibition, % at 10 µM; actives 63% (n = 4,600); AID 463215; shares compounds with TIM10 inh;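 active = inhibition of yeast growth at or above a set limit in either of two replicates at 10 µM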;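 also: this counterscreen used the strain with wild-type TIM10; 0% = yeast with DMSO and 100% = medium wells lacking yeast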
tim23-1 conf – confirmation of tim23-1 mutant yeast growth inhibitors | shares compounds with tim23-1 inh | S. cerevisiae tim23-1 growth, BacTiter-Glo luminescence, 24 h | inhibition, % at 20 µM | actives 83% (n = 4,400);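 active = inhibition above about 39% in either of two replicate wells at 20 µM, limit read from the data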;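 also: temperature-sensitive tim23-1 mutant grown at 25 °C; 0% = DMSO wells with yeast and 100% = medium wells without yeast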
The depositor's hits bear a star; · = not tested or not shown. Compounds with a hit are over-represented: about 4.8% of the library has one in this group of screens.

SMILES	tim10-1 inh	NALP1 inh	tim23-1 inh	SKKanGAS inh	PfHsp90 set2	TIM10 inh	tim10-1 confirm	tim10 confirm	tim23-1 conf
Clc1ccccc1Nc1ncnc(-n2cccc2)n1	8.8	6.4	6.0	7.1	·	15.6	·	·	·
O=C1/C(=C\c2ccc(Cl)c(Cl)c2)N2CCC1CC2	42.4*	23.5	52.4*	-1.8	-3.9	11.3	23.0	·	35.2
Cc1c(C(=O)Nc2ccccc2)cc(-c2ccccc2)n1CCCN1CCOCC1	26.4	3.6	37.0	0.3	·	27.1	·	·	·
Cc1cc([N+](=O)[O-])c2ccccc2[n+]1[O-]	67.9*	·	79.0*	-0.1	108.2*	86.8*	61.0*	86.7*	63.8*
COc1cc2c(cc1OC)CN(c1ccc([N+](=O)[O-])c(C(F)(F)F)c1)CC2	59.8*	49.3	40.7	-0.4	-8.5	53.8*	55.2*	-11.6	·
CCn1nc(-c2ccccc2)nc2c(=O)n(C)c(=O)nc1-2	79.9*	41.5*	85.2*	94.9*	107.3*	95.7*	83.1*	97.4*	82.7*
O=C1c2ccccc2C(=O)N1Cc1nc2ccccc2c(=O)n1-c1ccc(Br)cn1	58.8*	37.6	68.8*	7.8	-0.6	56.6*	55.2*	59.2*	58.2*
C=C1C(=O)O[C@H]2C[C@@H](C)[C@@H]3C=CC(=O)[C@@]3(C)C[C@H]12	47.9*	-5.9	42.1	-3.8	·	45.7*	46.9*	50.8*	·
COCCCn1c(-c2ccc(OC)cc2)cc(C(=O)NC2CCCCCCC2)c1C	53.6*	35.2	39.3	9.5	-36.5	41.4*	41.9*	-21.4	·
CC(C)(O)C(=O)Nc1ccc([N+](=O)[O-])c(C(F)(F)F)c1	13.3	·	15.5	·	26.3	6.7	·	·	·
Cc1ccccc1[N+](=O)[O-]	5.0	·	13.3	·	7.6	-0.9	·	·	·
CC(N)Cc1cn(Cc2ccccc2)c2ccccc12 (stereo not drawn)	6.5	12.9	-6.5	4.9	1.6	1.5	·	·	·
COc1ccc(OC)c(N2C(=O)NC(=O)/C(=C/c3ccc([N+](=O)[O-])s3)C2=O)c1	71.9*	21.7	31.5	-1.2	105.4*	89.1*	69.7*	35.4*	·
COc1cc(C(=S)N2CCOCC2)cc(OC)c1OC(=O)Cc1ccccc1	21.4	-0.7	17.0	-1.4	5.3	8.4	·	·	·
O=C(CNC(=O)c1ccc(Cl)cc1)Nc1ccc(Br)cc1C(=O)c1ccccc1	-26.8	41.7	-6.7	4.5	8.9	-12.5	·	·	·
CN(C)c1ccc(C(=O)c2ccc(N(C)C)cc2)cc1	40.2*	-9.7	39.7	-8.0	-3.0	48.4*	20.5	20.6	·
C=C1C(=O)OC2CC(C)C3C=CC(=O)C3(C)C(O)C12 (stereo not drawn)	·	·	·	·	-16.3	·	·	·	·
Cc1cc(N2CCCC2)ccc1C=C(C#N)C#N	4.1	-7.7	3.0	-2.9	-19.6	0.8	·	·	·
COC(=O)C1=C(c2ccc(Cl)c(C(F)(F)F)c2)C[C@@H]2CC[C@H]1N2C(=O)NCc1ccco1	10.8	·	22.4	·	1.9	-2.2	·	·	·
O=C1c2ccccc2C(=O)N1Cc1nc2ccccc2c(=O)n1-c1cccnc1	28.1	-10.3	13.9	-3.5	2.4	12.9	·	·	·
O=C1/C(=C\c2ccccc2)C2OCC=C3CN4CCC56c7ccccc7N1C5C2C3CC46 (stereo not drawn)	28.5	0.1	10.6	-3.5	2.8	1.7	·	·	·
CCCCNC(=O)c1c(N)n(CCCOC)c2nc3ccccc3nc12	22.1	11.8	41.6	16.6	·	27.1	·	·	·
O=C1NC(=O)C(=Cc2ccc(-c3ccc(Cl)cc3)o2)C(=O)N1	45.4*	10.1	53.7*	-2.4	22.8	20.1	7.6	·	55.3*
COC(=O)C1=C(c2cccc(OC)c2OC)C[C@@H]2CC[C@H]1N2C(=O)N1CCOCC1	4.6	·	8.4	8.5	0.9	6.9	·	·	·
CN1C(=O)C(Cc2nc3ccccc3c(=O)n2-c2ccccc2)c2ccccc21 (stereo not drawn)	43.0*	6.0	36.4	-0.7	-2.2	51.7*	37.4*	39.0*	·
SMILES	tim10-1 inh	NALP1 inh	tim23-1 inh	SKKanGAS inh	PfHsp90 set2	TIM10 inh	tim10-1 confirm	tim10 confirm	tim23-1 conf
Cc1ccc2cc(C=C(C#N)C#N)c(Cl)nc2c1	48.2*	22.0	79.9*	2.1	10.8	46.2*	30.9*	-8.2	76.0*
CCOC(=O)C(O)(c1ccc(N(C)C(=O)c2ccc(Cl)c(Cl)c2)cc1)C(F)(F)F (stereo not drawn)	13.4	34.2	12.8	11.9	-18.3	-15.7	·	·	·
CCOC(=O)C(O)(c1ccc(NC(=O)c2ccc(Cl)c(Cl)c2)cc1)C(F)(F)F (stereo not drawn)	42.9*	-13.3	57.4*	-6.4	-8.8	38.6	34.1*	·	49.9*
CNc1ccc2oc(C[C@H]3O[C@@]4(CC[C@H]3C)O[C@H]([C@H](C)C(=O)c3ccc[nH]3)[C@H](C)C[C@H]4C)nc2c1C(=O)O	56.0*	-2.9	53.8*	106.5*	111.4*	-20.0	29.0	·	36.6
COCCNC(=O)c1c(N)n(CCC(C)C)c2nc3ccccc3nc12	47.9*	1.3	44.0	16.9	-44.1	42.5*	25.8	19.2	·
CC(C)=CCc1c(O)cc2c(c1O)C(=O)CC(c1ccc(O)cc1)O2 (stereo not drawn)	54.3*	17.9	59.8*	50.2*	58.7	46.1*	35.0*	56.6*	58.7*
O=C1NC(=O)C(CCc2ccncc2)(c2ccccc2)C(=O)N1	14.1	6.1	-10.8	-1.3	14.7	-5.6	·	·	·
CCCCCCC(C)(C)c1ccc([C@@H]2C[C@H](O)CC[C@H]2CCCO)c(O)c1	33.7	·	39.7	·	-33.8	12.3	·	·	·
CN1/C(=C\C=C\C2=[N+](C)c3ccc4ccccc4c3C2(C)C)C(C)(C)c2ccccc21	76.7*	56.9*	85.5*	·	·	74.2*	56.5*	80.3*	79.2*
c1ccc(CN2CCN(Cc3ccc4ccccc4c3)CC2)cc1	24.5	7.8	3.0	-5.0	8.7	-4.0	·	·	·
CCOP(=O)(C#CC(C)(C)C)C1(O)CCCCC1 (stereo not drawn)	-5.1	21.4	-7.1	0.5	22.1	-2.2	·	·	·
Clc1cc(Cl)cc(NC2=NCCS2)c1	21.9	32.6	36.1	14.5	-8.3	21.7	·	·	·
Cc1nc2c(=O)n(C)c(=O)nc-2n(C)n1	42.5*	-11.9	54.3*	78.0*	7.0	23.8	22.5	·	63.0*
C/C(=N\N=C(N)N)c1ccccc1	4.0	-8.6	7.2	6.2	6.7	-13.5	·	·	·
